# Screening results as filed in PubChem.
# This is one part of a sample in which hits are shown more often than they occur.
# IL1B secr inh – qHTS for Inhibitors of Inflammasome Signaling: IL-1-beta AlphaLISA Primary Screen. THP-1 LPS/ATP IL-1B secretion, AlphaLISA, 16 h; active compounds read low. activity change, % at 57.5 µM. 4.7% of 360,000 active. AID 743279, 2014; in the data active = activity change below about -50%; inconclusive = mostly about -30% to -49%
#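 Secreted IL-1B measured by AlphaLISA bead assay after 16 h compound exposure of THP-1 cells; compounds (final up to 57.5 uM) added 1 h before LPS (250 ng/mL) and ATP (1.25 mM) stimulation; lower signal means less secretion.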
# DT40 TDP1 CPT – qHTS for Inhibitors of human tyrosyl-DNA phosphodiesterase 1 (TDP1): qHTS in cells in presence of CPT | 12% of 420,000 active | chicken DT40 Tdp1-/-;hTDP1 cells + 20 nM CPT, ATP luminescence, 48 h | AID 686979, 2013 | Potency, µM (highest dose often 46.2 µM), most hits filed as inhibitors; note: nearly all actives have a fitted effect of over 55% in size
#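 Chicken DT40 Tdp1-/- cells stably complemented with human TDP1 were seeded at 400 cells/well in medium containing 20 nM camptothecin, exposed to pin-transferred compounds, and grown at 37 °C for at least 48 hr. Viability was read as ATP luminescence.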
# ALOX12 inh – Primary qHTS assay for inhibitors of human arachidonate 12S-lipoxygenase (ALOX12): Round 2. Polyunsaturated fatty acid lipoxygenase ALOX12 (Homo sapiens), P18054. purified 12hLO, xylenol orange hydroperoxide absorbance. Potency, µM (doses to about 108 µM), hits mostly inhibitors. 1.1% of 580,000 active
# Target sequence (P18054 whole entry, looked up): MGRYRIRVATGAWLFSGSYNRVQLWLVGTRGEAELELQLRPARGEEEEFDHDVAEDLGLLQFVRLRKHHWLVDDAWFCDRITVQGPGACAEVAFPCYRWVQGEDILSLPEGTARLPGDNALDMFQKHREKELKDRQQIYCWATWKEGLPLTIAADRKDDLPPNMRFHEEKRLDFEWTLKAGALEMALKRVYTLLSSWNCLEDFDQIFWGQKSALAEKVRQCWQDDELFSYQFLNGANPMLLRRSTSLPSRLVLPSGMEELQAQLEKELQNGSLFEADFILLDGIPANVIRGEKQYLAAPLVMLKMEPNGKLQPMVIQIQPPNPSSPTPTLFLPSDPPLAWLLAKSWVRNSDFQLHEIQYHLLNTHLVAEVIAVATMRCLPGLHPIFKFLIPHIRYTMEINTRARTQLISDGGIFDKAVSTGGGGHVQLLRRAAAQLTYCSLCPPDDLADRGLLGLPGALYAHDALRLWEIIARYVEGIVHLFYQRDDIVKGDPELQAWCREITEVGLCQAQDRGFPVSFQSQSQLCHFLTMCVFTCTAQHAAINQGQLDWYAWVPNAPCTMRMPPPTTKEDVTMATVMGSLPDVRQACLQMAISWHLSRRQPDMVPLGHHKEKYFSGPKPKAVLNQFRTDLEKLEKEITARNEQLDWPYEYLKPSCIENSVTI
#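 Hydroperoxide product was detected by ferrous iron/xylenol orange as the 573 to 405 nm absorbance ratio. Arachidonic acid at 40 uM (final) was turned over for 30 min at room temperature by 150 nM human 12hLO, pH 7.0 Hepes buffer, after 15 min compound preincubation.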
# DT40 TDP1 no CPT – qHTS for Inhibitors of human tyrosyl-DNA phosphodiesterase 1 (TDP1): qHTS in cells in absence of CPT; Potency, µM (doses to about 46.2 µM), hits mostly inhibitors; 15% of 420,000 active; DT40 Tdp1-/- hTDP1 cells, no CPT, ATP luminescence, 48 h; note: nearly all actives have a fitted effect of over 55% in size
#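 Growth kinetics read by CellTiter-Glo luminescence after ≥48 hr at 37 °C. Cells: DT40 Tdp1-/- stably carrying human TDP1, 400 per well, compound exposure in the absence of CPT (DMSO vehicle).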
# HT1080-NT tox – qHTS for induction of synthetic lethality in tumor cells producing 2HG: qHTS for the HT-1080-NT fibrosarcoma cell line | HT-1080-NT fibrosarcoma viability, CellTiter-Glo ATP luminescence, 48 h | Potency, µM (highest dose often 46.1 µM), most hits filed as cytotoxic | 1.6% of 360,000 active | AID 686970, 2013;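 note: NT is the 2HG producing partner of a matched IDH1 knockdown line; nearly all actives have a fitted effect of over 55% in size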
#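 Viability of the 2HG-overproducing fibrosarcoma line after 48 hours of compound exposure at 37 degrees C was determined by luminescence with CellTiter-Glo, and concentration-effect curves were then fitted and categorized.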
# HT1080 IDH1KD tx – qHTS for induction of synthetic lethality in tumor cells producing 2HG: qHTS for the HT-1080-IDH1KD cell line; HT-1080 IDH1 knockdown viability, ATP luminescence, 48 h; Potency, µM (doses to about 46.1 µM), hits mostly cytotoxic; 2% of 360,000 active; AID 686971, 2013
#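 In this qHTS, HT-1080 cells depleted of IDH1 are exposed for 48 h at 37 °C to compound titrations. Toxicity is scored from CellTiter-Glo luminescence, with DMSO as full viability and medium alone as none.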
# Hits are given with their value; - = inactive; ? = inconclusive; . = no result given; [ ] = remark or other dose. Unless noted, calls come from the whole dose curve; as a rule, active = well fitted curve in the direction sought with a large enough effect; inconclusive = small, poorly fitted or top-dose-only effect, or another doubt; inactive = no such curve, though single readings can be large; an effect the other way counts as inactive or inconclusive.
SMILES,IL1B secr inh,DT40 TDP1 CPT,ALOX12 inh,DT40 TDP1 no CPT,HT1080-NT tox,HT1080 IDH1KD tx
COc1ccc(C2C=C(c3ccc(Cl)cc3)Nc3nc(-c4ccc(Cl)cc4)nn32)cc1 (configuration not stated),.,8.2µM,5.62µM,4.61µM,.,.
CCOC(=O)C1CCN(S(=O)(=O)c2ccc(C)cc2)CC1,-,-,-,-,-,-
c1ccc2nccnc2c1,.,0.79µM,.,1.1µM,.,.
CC(C)(C)c1csc(NC(=O)c2c(F)c(F)c(F)c(F)c2F)n1,-55,?,-,?,-,-
COc1ccc(Nc2nc(N3CCN(CCO)CC3)nc3nccnc23)cc1,.,.,-,.,.,.
CCc1ccc(CN(C(=O)c2nc(SC)ncc2Cl)C2CCS(=O)(=O)C2)cc1 (configuration not stated),.,?,-,?,.,.
CCN1c2cc(C(=O)Nc3cccc(OC(F)(F)F)c3)ccc2C(=O)N2CCCCC21 (configuration not stated),.,.,-,.,.,.
COc1cccc(CCC(=O)N2Cc3ccccc3OC3(CCN(C)CC3)C2)c1,.,.,-,.,.,.
Cc1ccc(C23CC4CC(CC(CC(=O)NC(C)(C)CO)(C4)C2)C3)cc1,-,26µM,-,15µM,-,-
Cc1ccc(OCCn2c(Br)nc3c2c(=O)n(C)c(=O)n3C)cc1,-,12µM,-,18µM,-,-
OC12CC3CC(C1)CC(NC/C=C/c1ccccc1)(C3)C2,.,.,-,.,.,.
c1cc(SSc2ccncc2)ccn1,?,?,6.31µM,16.4µM,-,-
CN(CCOc1ccc(F)cc1)Cc1ccccc1,-,-,?,-,-,-
COc1ccc(Cn2nnc(C(=O)Nc3ccc4c(c3)OCCO4)c2N)cc1Br,-,18µM,-,2.6µM,-,?
Cc1ccc(NS(=O)(=O)c2cc([N+](=O)[O-])ccc2NNC(=S)Nc2cc(C)ccc2C)c(C)c1,-66.9,?,25.1µM,20.6µM,?,?
C[C@H]1[C@@H]2[C@@H](O)C([C@H](C)C(=O)NCc3ccc(F)cc3)CC[C@@]2(C)CC[C@@H]1NC(=O)c1ccccc1 (some centres not stated),.,.,-,.,.,.
CC(=O)N1CCC(C(=O)Nc2c(F)cc(F)cc2Br)CC1,.,.,-,.,.,.
C=C(C)[C@@H]1CCC2(C(=O)OC)CC[C@]3(C)C(CCC4[C@@]5(C)C/C(=C\c6ccccc6OC)C(=O)C(C)(C)C5CC[C@]43C)C12 (some centres not stated),.,.,-,.,.,.
Cc1ccc(S(=O)(=O)NCc2ccc(C(=O)N3CCc4ccccc4C3)cc2)cc1,-,?,-,29µM,-,-
O=C1NC2(CCCCC2)C(=O)N1c1ccc(Cl)cc1,-,-,-,-,-,-
COc1cccc(-c2nnc(-c3ccc(C)o3)o2)c1,-,-,-,-,-,-
COc1ccc(-c2cc(C(F)(F)F)nc(S(=O)(=O)CCC(=O)N3CCOCC3)n2)cc1,-117.8,6.51µM,-,11.6µM,-,-
COc1cc(S(=O)(=O)N2CCN(c3ccccc3)CC2)ccc1F,-,?,-,?,-,-
Cc1ccccc1C(=O)Nc1sc2c(c1C(=O)N1CCCCC1)CCC(C)C2 (configuration not stated),.,18µM,-,?,.,.
COCCOc1ccnc(-c2noc([C@@H]3CCCN3Cc3cn(C)c4ccccc34)n2)c1,.,.,-,.,.,.
SMILES,IL1B secr inh,DT40 TDP1 CPT,ALOX12 inh,DT40 TDP1 no CPT,HT1080-NT tox,HT1080 IDH1KD tx
CC(C)c1ccc(OCCNC(=O)Cc2c[nH]c3ccccc23)cc1,.,.,-,.,.,.
CC1=NN(c2ccccc2)C(=O)/C1=C\C=C\c1ccccc1,.,4.6µM,?,7.3µM,4.1µM,3.7µM
c1ccc(Nc2nc(CSc3nnc4n3CCCCC4)cs2)cc1,.,.,-,.,.,.
COc1cccc(C2=NOC(C(=O)NCc3ccco3)C2)c1 (configuration not stated),-,9.2µM,-,13µM,?,?
CC1=NN(/C(=N\c2nnc(C)s2)Nc2ccccc2)[C@H](c2cccc3ccccc23)S1,-,23µM,-,?,-,-
CCOc1ccc(/C=N/NC(=O)c2cc(-c3cccn3C)n[nH]2)cc1,-59,-,-,?,-,-
CCSc1nc(-c2ccc(OC)cc2)cc(-c2ccccc2)c1C#N,-,?,-,23µM,-,-
CC(=O)c1cn(CC(=O)Nc2ccccc2)c2ccccc12,-,15µM,-,13µM,-,-
